Experimental findings from PubChem BioAssay are described below.

The structures appear in SMILES notation. Activity calls are given as the source filed them. Unless noted, how the calls were made is not given here.

Assay [1] has as its system Wnt5a (protein binding on small-molecule microarray). As to the kind of experiment: small molecules binding Wnt5a protein – biophysical, small-molecule microarray, 635/667 nm fluorescence, primary screen (AID 1142).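 Further: fluorescence read at 667 nm with signal to noise per printed feature.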 The settings on record: 635 nm fluorescence, higher = more signal.
A short description of assay [2]: ATP-based viability of Huh7 replicon cells – cell-based, CellTiter-Glo luminescence, basal, 48 h, cytotoxicity control for HCV replication inhibitor project, primary screen (AID 1143).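 Further: Huh7 hepatoma cells carrying a hepatitis C replication reporter with no stimulus; test concentration not given here.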 The settings on record: higher = more signal, called active from +8 up or from −8 down. A general note: A replicon is a self-replicating genome or part of one, used to study replication in cells.

The nature of assay [3]: Pseudomonas biofilm growth suppression – PAO1 strain, BacTiter-Glo luminescence, LB-PBS, primary screen (AID 1144). The settings on record: P. aeruginosa PAO1 biofilm, 12 h, higher = more signal.
A short description of assay [4]: basal CRE-LacZ reporter activity in PC12 – cell-based, unstimulated, primary screen (AID 1145). The settings on record: no forskolin, luminescence, 4.5 h, higher = more signal, called active from +8 up or from −8 down.
Assay [5] is described as follows: forskolin-driven CRE-LacZ activity in PC12 – cell-based, CRE-LacZ reporter, forskolin-stimulated, primary screen (AID 1146).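 Further: PC12 cells with 6xCRE LacZ reporter stimulated by forskolin 10 µM; beta-galactosidase reporter signal reflecting CREB driven transcription.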 The settings on record: luminescence, 4.5 h, higher = more signal, called active from +8 up or from −8 down.
Assay [6] addresses Streptavidin (Streptomyces avidinii) (UniProt P22629). As to the kind of experiment: compounds binding control protein streptavidin – biophysical, small-molecule microarray, 635/667 nm fluorescence, artefact control for SMM compound annotation, primary screen (AID 1147).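 Further: signal reflects streptavidin binding to arrayed compounds as a control protein.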 Particulars: higher = more signal.
The nature of assay [7]: probe aInhba binding on compound microarray – biochemical, small-molecule microarray, 635/667 nm fluorescence, primary screen (AID 1148).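 Further: score merges 667nm spot fluorescence with signal-to-noise for antibody binding to printed compounds.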 The settings on record: higher = more signal.
Assay [8] addresses Torsin-1A (Homo sapiens) (UniProt O14656). As to the kind of experiment: TOR1A wild-type binding on microarray – cell lysate, small-molecule microarray, lysate, 635/667 nm, primary screen (AID 1149). The settings on record: COS7 hTOR1A-WT lysate, 635 nm fluorescence, higher = more signal.
For assay [9] the target is unchanged. As to the kind of experiment: torsin A mutant lysate binding on microarrays – cell lysate, small-molecule microarray, COS7 lysate, 635/667 nm fluorescence, primary screen (AID 1150).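 Further: score pools 667 nm emission and signal to noise measuring lysate protein binding.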 Particulars: COS7 hTOR1A mutant lysate, 635 nm fluorescence, higher = more signal.
For assay [10], the system named is Sonic hedgehog protein (Shh). As to the kind of experiment: Sonic hedgehog microarray binding compounds – biochemical, small-molecule microarray, 635/667 nm fluorescence, primary screen (AID 1151).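 Further: Shh protein binding to compounds spotted on small-molecule microarray slides; score combines spot fluorescence intensity with signal-to-noise across triplicate slides.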 The settings on record: 635 nm fluorescence, higher = more signal.

Torsin-1A (Homo sapiens), sequence (O14656 whole entry, looked up): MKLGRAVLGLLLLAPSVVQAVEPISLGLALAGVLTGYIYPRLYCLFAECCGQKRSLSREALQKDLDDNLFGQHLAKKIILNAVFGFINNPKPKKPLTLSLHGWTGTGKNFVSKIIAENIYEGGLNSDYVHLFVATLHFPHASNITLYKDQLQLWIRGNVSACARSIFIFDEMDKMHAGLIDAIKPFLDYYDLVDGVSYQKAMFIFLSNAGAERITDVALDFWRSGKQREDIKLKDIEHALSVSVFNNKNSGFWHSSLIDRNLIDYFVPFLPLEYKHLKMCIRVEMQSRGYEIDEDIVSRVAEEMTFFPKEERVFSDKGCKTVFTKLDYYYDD
Streptavidin (Streptomyces avidinii), sequence (P22629 whole entry, looked up): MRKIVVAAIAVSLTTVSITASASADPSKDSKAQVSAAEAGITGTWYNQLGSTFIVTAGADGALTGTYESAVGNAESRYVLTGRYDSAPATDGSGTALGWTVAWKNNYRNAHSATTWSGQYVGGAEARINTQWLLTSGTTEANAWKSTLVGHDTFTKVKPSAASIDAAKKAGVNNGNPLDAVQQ

For `CC(=O)N1CC(C(O)C2C=CC3C(=O)NC(=O)C3N2Nc2ccc(Cl)cc2Cl)c2ccccc21` (stereo not given), the composite z-score in [1] was -0.0061; in [6] it was 0.543; in assay [7] it was 0.16; with Torsin-1A (Homo sapiens) [8], -0.291; with Torsin-1A (Homo sapiens) [9], 0.545; in assay [10] it was -0.123. Besides, the z-score was -0.0847 (inactive) in [2], -0.651 (inactive) in [3], 1.21 (inactive) in assay [4] and -0.584 (inactive) in assay [5].
In the case of `C=CCC(OC(C)=O)[C@@H]1[C@@H](N(Cc2ccc(-c3ccccc3)cc2)C(=O)Cc2ccc(F)cc2)c2cc(OCCCO)ccc2N1C(=O)Cc1ccc2ccccc2c1` (stereo not given in full), the composite z-score in assay [1] is 0.261; in [6], 0.612; in assay [7] it was 0.038; in the assay with Torsin-1A (Homo sapiens) [8] it was -0.194; in the assay with Torsin-1A (Homo sapiens) [9], -0.0043; in assay [10] it was -0.0096. In addition, the z-score in [2] is 0.189 (inactive); in [3], -0.59 (inactive); in assay [4], 0.367 (inactive); in assay [5], 0.997 (inactive).
With `Cc1ccc(S[C@]2(C(=O)NCC(C)C)CC(=O)N(C3Cc4ccccc4C3)[C@@H]2c2ccc(CO)cc2I)cc1`, the composite z-score in assay [1] is -0.305; in assay [6] it was -1.21; in assay [7], -0.182; in the assay with Torsin-1A (Homo sapiens) [8], -0.284; with Torsin-1A (Homo sapiens) [9], -0.183; in assay [10], -0.51. Further, the z-score is -0.552 (inactive) in [2], 0.491 (inactive) in [3], 0.389 (inactive) in assay [4] and 1.42 (inactive) in assay [5].
As for `C=C/C=C/[C@@H]1C(=C)CN([C@@H](Cc2ccccc2)C(=O)OC)[C@H]1[C@@H](O)Cc1ccccc1`, the composite z-score in [1] is -0.0425; in assay [6], 0.185; in assay [7], -0.0418; with Torsin-1A (Homo sapiens) [8] it was 0.218; in the assay with Torsin-1A (Homo sapiens) [9], 0.795; in [10], 0.949. Besides, the z-score in assay [2] was -0.342 (inactive); in [3] it was -0.428 (inactive); in [4] it was 3.38 (inactive); in [5], 2.05 (inactive).
For the molecule `C=CCN1C(=O)[C@]2(O[C@H](CCO)[C@@H]([Si](C)(C)c3ccc(OC)cc3)[C@@H]2C)c2cc(NC(=O)c3ccc(OC)cc3)ccc21`, the composite z-score came to 0.211 in assay [1]; 0.535 in assay [6]; 0.0541 in assay [7]; 0.598 in the assay with Torsin-1A (Homo sapiens) [8]; 0.726 in the assay with Torsin-1A (Homo sapiens) [9]; 2.11 in assay [10]. The z-score in [2] is -7.99 (inactive); in [3], -0.236 (inactive); in [4], 15.2 (active); in assay [5], -1.43 (inactive).
